# According to the supplement of paper PMC6555819:
# Assays:
# Assay in all cases: PBM binding z-score (relative to random genomic background probes); higher = stronger binding; sequences stand for … in GC…GCGATTGACAGCGTAGAATGAAGG
# [1] = tested on: PPARg:RXRa DBDmut IVT, anti-RXR (DBD mutation: RXRa K156A/R161A, NR concentration 270 nM, RXRa partner concentration 90 nM)
# Procedure, shortened: (§1)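 Probes were double-stranded and carried 34-nt variable regions with direct-repeat seeds, single-nucleotide variants, half-site ablations and random human genomic background sequences, printed on custom Agilent 4×180K protein-binding microarrays. Arrays were incubated 1 h with ligand-free nuclear receptor dimers in PBS pH 7.4, 2% milk, 0.02% Triton X-100, 1 mM DTT, 0.2 mg/mL BSA and 0.4 mg/ml salmon testes DNA. Antibodies against each partner (one per run) detected binding, and scanned fluorescence was regression-normalized. Binding z-scores use the random background probes as reference.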
# [2] = tested on: PPARg:RXRa IVT, anti-PPARg (NR concentration 270 nM, RXRa partner concentration 90 nM)
# Procedure, shortened: as §1
# [3] = tested on: PPARg DBDmut:RXRa IVT, anti-PPARg (DBD mutation: PPARg1 K132A/R137A, NR concentration 270 nM, RXRa partner concentration 90 nM)
# Procedure, shortened: as §1
# [4] = tested on: PPARg DBDmut IVT, anti-PPARg (DBD mutation: PPARg1 K132A/R137A, NR concentration 270 nM)
# Procedure, shortened: as §1
# [5] = tested on: PPARg homodimer (NR concentration 180 nM)
# Procedure, shortened: as §1
# [6] = tested on: PXR:RXRa (NR concentration 270 nM, RXRa partner concentration 90 nM)
# Procedure, shortened: as §1
# [7] = tested on: PXR homodimer (NR concentration 270 nM)
# Procedure, shortened: as §1
# [8] = tested on: RARa:RXR (NR concentration 270 nM, RXRa partner concentration 90 nM)
# Procedure, shortened: as §1
# [9] = tested on: RARa homodimer (NR concentration 270 nM)
# Procedure, shortened: as §1
# [10] = tested on: RARb:RXRa (NR concentration 270 nM, RXRa partner concentration 90 nM)
# Procedure, shortened: as §1
# [11] = tested on: RARb homodimer (NR concentration 270 nM)
# Procedure, shortened: as §1
# [12] = tested on: RARg:RXRa (NR concentration 270 nM, RXRa partner concentration 90 nM)
# Procedure, shortened: as §1
# [13] = tested on: RARg homodimer (NR concentration 270 nM)
# Procedure, shortened: as §1
# [14] = tested on: RXRa DBDmut IVT, anti-RXR (DBD mutation: RXRa K156A/R161A, NR concentration 90 nM)
# Procedure, shortened: as §1
# [15] = tested on: RXRa homodimer (NR concentration 180 nM)
# Procedure, shortened: as §1
# [16] = tested on: THRa:RXRa (NR concentration 90 nM, RXRa partner concentration 90 nM)
# Procedure, shortened: as §1
# [17] = tested on: THRa homodimer (NR concentration 90 nM)
# Procedure, shortened: as §1
# [18] = tested on: VDR homodimer (NR concentration 270 nM)
# Procedure, shortened: as §1
Sequence,PBM binding z-score [1],PBM binding z-score [2],PBM binding z-score [3],PBM binding z-score [4],PBM binding z-score [5],PBM binding z-score [6],PBM binding z-score [7],PBM binding z-score [8],PBM binding z-score [9],PBM binding z-score [10],PBM binding z-score [11],PBM binding z-score [12],PBM binding z-score [13],PBM binding z-score [14],PBM binding z-score [15],PBM binding z-score [16],PBM binding z-score [17],PBM binding z-score [18]
CCAGACACGTGAAAGGTAACTCAGTCTGGTACGC,-0.261,-0.369,-0.212,-0.126,-0.0268,-0.338,-0.312,-0.206,0.0098,0.231,-0.128,-0.098,0.0725,0.166,0.263,0.166,-0.268,-0.17
TCTCGGAGGACACGAAAGGTCAGCGCTCGACATC,2.02,1.8,-0.121,0.158,3.31,4.36,0.337,4.86,1.84,4.42,4.96,5.25,6.15,1.39,4.52,3.89,1.76,1.13
TCTCGGAGGCCACGAAAGGTCAGAGCTCGACATC,1.78,1.96,0.112,-0.0793,2.29,4.58,-0.146,4.54,0.24,4.24,4.92,4.88,5.06,0.746,4.3,4.02,0.552,0.735
ATCTCTAGGTAACAAGCTCAGTGAAAGAGAGGAC,2.93,2.48,0.643,1.26,0.56,-0.0529,0.34,0.0879,0.837,0.417,0.444,0.352,0.494,-0.305,0.272,1,0.56,-0.048
ACTAGCAGGCCAAGGGTCACTCAGGATTAGTCCG,1.05,3.72,-0.273,-0.162,4.08,3.21,-0.196,4.33,0.739,3.59,3.78,4.35,3.59,0.461,4.24,2.7,0.0494,1.22
ACTGGCAGGCCAAGTTTGGGTCACTCAAACAAAG,-0.444,0.61,-1.01,-1.29,0.0864,0.677,-0.347,1.4,-0.396,1.74,2.35,2.51,1.97,-0.557,0.925,2.56,1.14,-0.0755
CCGACTGGGACAGAAAGGTTACCATACCATCCGG,0.593,1.09,-0.448,-0.875,1.09,1.01,0.0178,1.63,-0.302,1.47,2.12,1.37,0.963,-0.641,1.61,1.19,-0.195,-0.17
CCTCGGAGGACATAAGGTCAGAGCTGTCCGCTTT,0.213,0.303,-1,-1.59,1.72,2.42,-0.0342,3.08,0.792,3.4,3.89,3.93,3.55,0.965,2.31,3.91,2.81,1.01
CCTACTGGGCCACCAAAGGTCATTGATTCAGTGA,5.36,5.74,1.31,0.0425,4.38,5.69,2.75,6.23,2.56,4,4.49,4.61,4.52,0.43,5.36,3.67,0.763,2.66
TCGAGTCGGTTAGTCGGGGCATTCAGCCAACATA,0.436,-0.0905,-0.814,-1.24,-0.388,-0.0849,-0.566,-0.027,-1.36,-0.00486,-0.0359,-0.443,-0.657,0.05,-0.48,0.291,-0.232,0.101
ATCGAAAGGTCGACGAGGTGAGTACACACCGTTT,0.467,2.23,0.931,1.06,1.57,3.19,0.753,3.6,0.262,3.82,3.26,4.26,4.18,1.34,4.5,3.7,1.06,2.27
GGAACGAGGGGAAGTTGATAGCAGAGTTTGATGG,1.12,0.62,0.337,0.547,0.593,0.111,0.308,-0.228,0.391,0.243,0.255,-0.0496,-0.0365,0.431,0.0141,-0.105,0.182,0.565
TATACAGGGTCAAAGGCCAGAATACGAATGTCGA,1.98,4.81,2.92,2.34,2.02,3.86,0.553,5.78,0.841,4.28,3.2,5.71,5.1,2.7,6.99,3.41,0.697,2.6
AAAACAGGGTCACTAGGCCAGAGTAGGTACGAAT,5.29,6.57,2.03,1.25,2.68,3.58,0.329,4.8,1.21,4.18,3.35,5.4,4.84,2.95,5.7,3.48,1.18,2.76
TCTTGTAGATCAGGAGGTTAAGAAAGCTGGCCAA,1.51,0.654,0.143,-0.244,0.0785,0.352,-0.154,0.854,-0.318,0.586,0.528,0.46,0.00207,0.445,1.29,0.711,-0.548,-0.308
CCTTACGGGTCACCCCAGGTTATAGCATCGGAGT,1.58,3.6,0.299,-0.0802,2.12,5.4,0.158,4.43,0.572,3.79,3.53,5.05,4.77,0.177,5.34,5.16,1.21,1.41
